# In PubChem BioAssay (NCI):
# This is part of a sample that, as a whole, favours compounds with a hit. Of some 79,000 tested, about 15% had one in any assay. Unmarked numbers belong to inactive results. Active and inactive are the calls of the source. No stated cut-off is given here; in the data, active means growth inhibition above about 70%; inactive means the rest.
# Tests used:
# [1] = NCI Yeast Anticancer Drug Screen. Data for the rad50 strain (AID 155);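 further: 0% = growth of vehicle-only cultures of the same strain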; conditions: S. cerevisiae rad50 strain growth inhibition, stronger effect = higher value
# Procedure, shortened: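 Compounds were tested on a yeast strain with an engineered DNA damage repair alteration; the reported value is growth inhibition normalised to vehicle treatment.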
# [2] = NCI Yeast Anticancer Drug Screen. Data for the mec2-1 strain (AID 157); conditions: S. cerevisiae mec2-1 strain, stronger effect = higher value
# Procedure, shortened: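 Cells of the genetically defined mec2-1 yeast strain are incubated with test compound. Inhibition of growth is calculated against vehicle-treated controls.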
# [3] = NCI Yeast Anticancer Drug Screen. Data for the sgs1 mgt1 strain (AID 161);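 further: 0% = growth of cultures given vehicle only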; conditions: S. cerevisiae sgs1 mgt1 strain, stronger effect = higher value
# Procedure, shortened: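 Read-out: growth inhibition vs vehicle controls. Cells: mutant yeast strain deficient in DNA damage repair.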
# [4] = NCI Yeast Anticancer Drug Screen. Data for the cln2 rad14 strain (AID 165);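 further: 0% = growth equal to vehicle treated cultures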; conditions: S. cerevisiae cln2 rad14 strain, stronger effect = higher value
# Procedure, shortened: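 The screen exposed genetically defined yeast (cln2 rad14) to test compounds and scored growth inhibition relative to vehicle-treated controls.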
# [5] = NCI Yeast Anticancer Drug Screen. Data for the bub3 strain (AID 167); conditions: S. cerevisiae bub3 mutant strain, stronger effect = higher value
# Procedure, shortened: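 Growth of a checkpoint-deficient yeast mutant is measured after compound exposure. Values represent inhibition relative to vehicle.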
# [6] = NCI Yeast Anticancer Drug Screen. Data for the mlh1 rad18 strain (AID 175); conditions: S. cerevisiae mlh1 rad18 strain growth inhibition, stronger effect = higher value
# Procedure, shortened: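 Compound-treated yeast growth, normalised to vehicle controls. Strain bears defined DNA repair mutations.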
# [7] = at 5.0 µM (retest, dose inferred, filed as 0.5)
# [8] = at 50.0 µM (retest, dose inferred, filed as 5.0)
Structure (SMILES),"growth inhibition [1, 7]","growth inhibition [1, 8]",growth inhibition ([1]; at 50.0 µM),"growth inhibition [2, 7]","growth inhibition [2, 8]",growth inhibition ([2]; at 50.0 µM),"growth inhibition [3, 7]","growth inhibition [3, 8]",growth inhibition ([3]; at 50.0 µM),"growth inhibition [4, 7]","growth inhibition [4, 8]",growth inhibition ([4]; at 50.0 µM),"growth inhibition [5, 7]","growth inhibition [5, 8]",growth inhibition ([5]; at 50.0 µM),"growth inhibition [6, 7]","growth inhibition [6, 8]",growth inhibition ([6]; at 50.0 µM)
Cc1ccc(C(=O)OCC(C)C)cc1N=NN(C)C,4%,21%,68.8%,-3%,-6%,19.9%,-5%,14%,29.4%,7%,31%,38.8%,-1%,48%,31.1%,-24%,38%,8.3%
CC1SC(c2ccc(Cl)cc2)N2C(=O)C(C)SC(c3ccc(Cl)cc3)N2C1=O (configuration not stated),84% (active),91% (active),71% (active),53%,91% (active),27.1%,85% (active),95% (active),30.9%,84% (active),93% (active),52.6%,79% (active),94% (active),26.1%,74% (active),90% (active),60%
CC(=O)OC1C(O)C(C)OC(OC(=O)C2CCC3C(C2)OC2(CC(OC(=O)/C=C/c4ccccc4)C(C)CO2)C32CO2)C1OC1OC(C)C(O)C(O)C1O (configuration not stated),23%,97% (active),88% (active),18%,98% (active),89.9% (active),26%,98% (active),47.1%,17%,92% (active),75.6% (active),21%,97% (active),88% (active),34%,97% (active),88% (active)
CC(=O)OC/C=C/CCCOC(C)=O,-15%,4%,77.8% (active),-12%,-17%,64.3%,-7%,5%,84% (active),38%,31%,77.9% (active),17%,19%,80.3% (active),5%,-5%,62.6%
O=C1c2ccccc2-c2ccc(N3C(=O)C4CCCCC4C3=O)cc21 (configuration not stated),-5%,95% (active),-31.3%,-4%,96% (active),5.4%,-4%,96% (active),-9.15%,-8%,95% (active),-36.8%,41%,95% (active),74.9% (active),-4%,94% (active),-26.2%
CC(C)=CCc1c2c(c(O)c3c(=O)c(-c4ccc(O)cc4O)coc13)C=CC(C)(C)O2,-20%,95% (active),83.2% (active),-13%,97% (active),86% (active),-11%,95% (active),85.9% (active),15%,97% (active),83.2% (active),26%,96% (active),81.2% (active),7%,95% (active),84.7% (active)
CCCCCCCCCCCC(=O)NC(CCC(=O)O)C(=O)O (configuration not stated),4%,-2%,-6.05%,-19%,-12%,-8%,-3%,-1%,5.95%,-5%,-9%,49.4%,-7%,0%,-2.15%,-18%,-8%,5.1%
CC(C)=NOCCOC(=O)C(c1ccccc1)c1ccccc1,-4%,3%,80.7% (active),-5%,2%,75% (active),-8%,-2%,92% (active),0%,18%,39.6%,7%,25%,96.6% (active),-6%,0%,89% (active)
Cn1ncc2c(Nc3cccc(Cl)c3)nc(Nc3cccc(Cl)c3)nc21,47%,97% (active),96% (active),18%,98% (active),94.2% (active),27%,98% (active),96.2% (active),11%,97% (active),95.4% (active),-7%,98% (active),94.2% (active),32%,97% (active),95.7% (active)
C=CC1(C)CCC2C(=CCC3C(C)(COC4OC(CO)C(O)C(O)C4O)C(O)CCC23C)C1 (configuration not stated),-4%,99% (active),93.2% (active),-1%,99% (active),93.9% (active),-3%,43%,93.8% (active),-1%,70% (active),91.5% (active),18%,92% (active),93.6% (active),-3%,99% (active),92.8% (active)
Oc1ccccc1/C=N\N=C\c1ccccc1O,5%,-22%,8.75%,-10%,-3%,3.5%,4%,4%,-10.8%,7%,-3%,37.2%,-70%,6%,0.8%,2%,0%,13.2%
Clc1ccnc2c1ccc1c(Cl)ccnc12,8%,53%,43.6%,-17%,2%,26.4%,1%,12%,20.7%,5%,-10%,13.9%,-74%,10%,40.6%,3%,15%,45.9%
Clc1cc2c(c3ncccc13)OCN(CCc1ccccc1)C2,5%,8%,98.7% (active),-3%,-5%,94.2% (active),2%,7%,99.2% (active),1%,16%,78.5% (active),4%,0%,69.6%,2%,10%,98.4% (active)
O=S(=O)(OI(OI(OS(=O)(=O)C(F)(F)F)c1ccccc1)c1ccccc1)C(F)(F)F,58%,97% (active),89.2% (active),48%,98% (active),91.5% (active),44%,98% (active),91.7% (active),27%,92% (active),91.1% (active),65%,98% (active),91% (active),75% (active),97% (active),89.2% (active)
Cc1cc(O)c(C(=O)/C=C/c2cccnc2)c(=O)[nH]1,-13%,79% (active),68.9%,-3%,76% (active),33.7%,-5%,92% (active),84.8% (active),9%,70% (active),16.3%,-16%,89% (active),78.8% (active),8%,91% (active),93% (active)
CN(C)CCCNc1c2ccccc2nc2ccc(F)cc12,0%,24%,27.2%,-8%,26%,24.4%,6%,24%,15.2%,8%,21%,81.8% (active),0%,6%,42.5%,14%,27%,36.8%
CC1C(=O)C(C)C(c2ccccc2)N(C)C1c1ccccc1 (configuration not stated),81% (active),98% (active),99% (active),42%,99% (active),99.1% (active),81% (active),98% (active),99.3% (active),31%,98% (active),99% (active),42%,95% (active),99.4% (active),63%,98% (active),99.1% (active)
O=C(Oc1ccc(Cl)cc1)Oc1ccc(Cl)cc1,-13%,16%,3.55%,-10%,4%,16.7%,0%,25%,14.3%,-2%,36%,16.9%,-1%,-23%,18.3%,6%,12%,17.1%
O=C(NCCc1c(-c2ccccc2)[nH]c2ccccc12)C(F)(F)C(F)(F)F,21%,21%,86.5% (active),1%,1%,91% (active),33%,33%,84.8% (active),4%,4%,81.6% (active),5%,5%,79% (active),23%,23%,30.1%
